Tat transport: E. coli Tat transport inhibition; 340,000 tested, 0.036% active; E. coli MC4100 TorA-mCherry Tat export, fluorescence; inhibition, % at 10 µM;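 active = mean replicate inhibition at least 50% and at least half of replicates individually reaching 50%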;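 note: exported cargo escapes ClpAP degradation while cytoplasmic cargo is degraded and loses fluorescence; 0% = median of neutral control wells and 100% = median of NaSCN control wells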
phage Ecoli inh: E. coli growth loss with phage present; inhibition, % at 11.9 µM; growth absorbance; AID 651602; 360,000 tested, 0.26% active; in the data active = inhibition above about 11%
AddAB inh: less growth of phage-infected E. coli with AddAB; inhibition, % at 11.9 µM; AID 435030; E. coli expressing H. pylori AddAB, absorbance growth; 330,000 tested, 0.29% active; in the data active = inhibition above about 12%;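 note: 0% = vehicle wells of infected cells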
E coli growth-1: blocks Escherichia coli growth; OD600, 23 h; active compounds read low; OD600 absorbance (no concentration beside the values); 330,000 tested, 0.21% active; AID 1053175;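 active = OD600 absorbance below the run mean of sample wells minus 3.6 SD, in any replicate, cut at about 0.56 in these data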
E coli growth-2: counter-screen for AddAB inhibitors: E. coli growth inhibition; E. coli V3065 growth, OD600 absorbance, 18 h; inhibition, % at 11.9 µM; 330,000 tested, 0.27% active; AID 449728;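 active = inhibition above the campaign's mean inhibition across all tested compounds plus 3 SD, cut at about 9.9% in these data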;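 note: uninfected addAB+ strain grown without phage in ampicillin broth; 0% = DMSO wells and 100% = ciprofloxacin 0.95 µg/ml wells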
RecBCD conf: growth loss of phage-infected V66 E. coli, RecBCD confirmation screen | shares compounds with phage Ecoli inh | E. coli V66 + T4 2- phage, growth OD | inhibition, % at 11.9 µM | 890 tested, 45% active;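 active = mean inhibition over triplicates exceeding the hit threshold derived in the original primary screen, cut at about 11% in these data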
Ecoli viability: inhibits E. coli viability, flagging RecBCD hits as nonselective; shares compounds with phage Ecoli inh; absorbance (OD) growth; inhibition, % at 11.9 µM; 890 tested, 29% active; AID 651983; in the data active = inhibition above about 20%;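 note: E. coli strain V66 grown with compound alone and no phage infection; 0% = bacteria with DMSO vehicle only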
AddAB phage OD: growth loss of phage-infected AddAB E. coli, RecBCD counter-screen | AID 651984 | inhibition, % at 11.9 µM | 890 tested, 45% active | shares compounds with phage Ecoli inh | E. coli expressing H. pylori AddAB + T4 phage, OD growth; gene 2 mutant T4, recBCD-deleted host;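 active = mean inhibition above the solvent-only control wells' mean plus 3 SD, cut at about 22% in these data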;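 note: higher means less bacterial growth from phage killing when AddAB is blocked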
* hit, by the source's call; i = inactive; ? = inconclusive; / = no result given; ! = not active in a repeat. Sampled rows, rich in hits. Any-hit rate of the full collection: about 0.51%.

SMILES	Tat transport	phage Ecoli inh	AddAB inh	E coli growth-1	E coli growth-2	RecBCD conf	Ecoli viability	AddAB phage OD
O=C1c2ccccc2NC(c2ccc(Cl)cc2Cl)N1O (centres undefined)	?	12*	6	0.74	6	5	6	11
Cc1nn(C)c(C(=O)NN=Cc2ccccc2)c1[N+](=O)[O-]	/	/	/	0.72	/	/	/	/
COc1ccc(Cc2c(N)nc(C)nc2N)cc1	-6	5	2	0.64	-1	/	/	/
CC(=NN1CC(=O)NC1=O)c1ccc([N+](=O)[O-])o1	3	50*	/	0.13*	/	24*	44*	103*
O=C(Nc1ccncc1)Nc1cccc(C(F)(F)F)c1	0	8	0	0.53	1	/	/	/
CC(=O)NN1C(=O)c2ccccc2NC1c1cccc([N+](=O)[O-])c1 (centres undefined)	4	2	1	0.66	0	/	/	/
O=C(c1ccc(NC2=NC3CS(=O)(=O)CC3S2)cc1)N1CCN(Cc2ccccc2)CC1 (centres undefined)	1	13*	-3	0.71	-1	-3	-3	0
Oc1ccc(C=NNC(=S)Nc2ccccc2)nc1	/	22*	/	/	/	22*	27*	32*
O=C(NCc1ccccc1)c1sc(=S)n2c1[nH]c(=O)c1ccccc12	-4	15*	4	0.72	-2	-2	-2	-10
O=C(NNc1cc(Cl)ccc1Cl)c1cccs1	-9	54*	5	0.66	1	1	0	4
COCCNC(=S)NN=C(C)c1cccc(C(F)(F)F)c1	/	/	/	0.71	/	/	/	/
CSC1SCC2C(=O)N(C)C(C(C)C)C(=O)OCC(NC(=O)c3cnc4ccccc4n3)C(=O)NC(C)C(=O)N(C)C1C(=O)N(C)C(C(C)C)C(=O)OCC(NC(=O)c1cnc3ccccc3n1)C(=O)NC(C)C(=O)N2C (centres undefined)	37	99*	/	/	/	89*	92*	81*
COc1cc(C2CC=C(C(=O)O)C(c3ccc(Cl)cc3)N2S(=O)(=O)c2ccc(C)cc2)cc(OC)c1OC (centres undefined)	/	/	/	0.71	/	/	/	/
COc1ccccc1C=Nn1cnnc1	/	/	/	0.72	/	/	/	/
NS(=O)(=O)c1ccc(-c2ccc(/C=C3\C(=O)Nc4ccccc43)o2)cc1	/	/	3	/	-1	/	/	/
CCc1ccc(NC(=O)NNC(=O)c2ccc3ccccc3c2O)cc1	-7	13*	/	0.7	/	9	10	9
On1c(-c2ccccc2)nc2ccccc21	0	3	6	0.63	6	/	/	/
C[n+]1c(-c2ccc(C=NNC(=O)c3ccc(C(=O)NN=Cc4ccc(-c5cn6ccccc6[n+]5C)cc4)cc3)cc2)cn2ccccc21	50*	57*	/	/	/	78*	76*	80*
Cc1ccc(NC(=S)Nc2ccc(OC(F)F)c(Cl)c2)cc1F	6	11*	2	0.63	1	6	7	5
CCOC(=O)N1CCC(N2C(=O)c3ccccc3C2Nc2cc(C)cc(C)c2)CC1 (centres undefined)	2	1	4	0.71	0	/	/	/
Cc1ccc(CC(=O)Nc2ncc([N+](=O)[O-])s2)cc1	-15	13*	6	0.56	9	9	9	-2
CC(C)C[C@@H]1CN=C(N)N1C[C@@H]1CCCN1C[C@H](C)N1C[C@@H](Cc2ccccc2)N(CCCC2CCCC2)C1=N	-2	1	2	/	3	/	/	/
CCCCn1c(CNC(=O)CC)nc2ccccc21	-9	2	1	0.72	-2	/	/	/
Cc1ccc(NC(=O)CSc2ccc(-c3ccccn3)nn2)cc1	7	10	9	0.66	4	/	/	/
O=C(COc1ccc(Cl)cc1)Nc1ncc([N+](=O)[O-])s1	-5	3	/	0.66	/	/	/	/
SMILES	Tat transport	phage Ecoli inh	AddAB inh	E coli growth-1	E coli growth-2	RecBCD conf	Ecoli viability	AddAB phage OD
Cc1onc(-c2ccccc2)c1C(=O)NN=C/C(Br)=C/c1ccccc1	/	/	/	0.69	/	/	/	/
Nc1nc(=O)n(C2CC(O)C(CO)O2)cc1Cl (centres undefined)	/	12*	/	/	/	4	4	38*
CN(C)C(=O)N1CCC(C(=O)NCc2ccc(F)cc2)CC1	-7	46*	1	0.73	-1	-3	-2	-2
CCn1cc(C(=O)O)c(=O)c2cc(S(=O)(=O)N3CCCCCC3)ccc21	1	-2	0	0.6	1	/	/	/
CC(O)Cc1cn(-c2cc3cc(C#Cc4ccsc4)ccc3oc2=O)nn1 (centres undefined)	/	/	/	0.64	/	/	/	/
CCCCC(=O)NN=Cc1ccc(-c2ccc([N+](=O)[O-])cc2)o1	/	/	/	0.71	/	/	/	/
COc1cccc(NC(=O)Nc2nc(SC(C)(C)C)ns2)c1	-21	13*	5	0.6	8	5	4	15
O=C(C1=C(c2ccccc2)C(=O)c2ccccc2C1=O)c1ccccc1	0	11*	/	0.66	/	-4	-3	5
CC(CCc1ccco1)NC(=O)Cn1ncc2c(=O)oc3ccccc3c21 (centres undefined)	0	99*	4	0.67	-2	-4	-4	-4
CC1Cc2ccccc2N1C(=O)CCn1c(=O)oc2ccccc21 (centres undefined)	10	99*	-1	0.66	0	-7	-7	-2
CC(=NNc1nncc2ccccc12)c1ccc(Cl)c([N+](=O)[O-])c1	/	/	/	0.68	/	/	/	/
Fc1ccccc1CNC(=S)Nc1cccc(C(F)(F)F)c1	-3	11*	9	0.63	7	7	8	10
CC(=NNc1nccnc1Cl)c1ccc(F)cc1	/	/	/	0.65	/	/	/	/
O=C(Nc1cccc(Cl)c1)Nc1nnc(-c2ccncc2)s1	0	13*	12	0.59	8	7	9	2
NS(=O)(=O)c1ccc(NC(=S)Nc2ccc(S(=O)(=O)Nc3nccs3)cc2)cc1	/	11*	/	/	/	3	3	8
O=C(Oc1c(Br)cc([N+](=O)[O-])cc1Br)c1cccnc1	22	13*	10	0.48*	6	14*	17	18
Oc1c(Cl)cc(Cl)cc1C=NNC(=S)NC1CC2C=CC1C2 (centres undefined)	/	/	/	0.7	/	/	/	/
COC(=O)c1ccc(CSc2nnnn2C)o1	0	1	2	0.73	-3	/	/	/
N#Cc1c2ccc([N+](=O)[O-])cc2[n+]([O-])n1-c1ccccc1	0	17*	37*	/	38*	16*	18	51*
COc1ccc(C)cc1NC(=O)CSc1ccc(-c2ccccn2)nn1	2	9	6	0.65	4	/	/	/
CN(C)c1ccc(-c2cc(O)c3ncccc3c2)cc1	-9	14*	7	/	11*	1	2	1
O=[N+]([O-])c1cc(Cl)c(O)c2ncccc12	-1	44*	/	0.068*	/	53*	55*	46*
FC(F)Sc1ccc(NC(=S)NC(c2ccccc2)c2ccccc2)cc1	-3	5	8	0.7	6	/	/	/
O=C(Cc1ccc([N+](=O)[O-])cc1)NCc1cccnc1	-18	0	4	0.61	-4	/	/	/
CCOC1OC(C(=O)NCc2nc3ccccc3[nH]2)=CC(c2ccccc2)C1CCCO (centres undefined)	/	/	/	0.69	/	/	/	/
CN(C)c1ccc(C=c2c3ccccc3n3c2cc(-c2ccc(Cl)cc2)[n+]3C)cc1	i	-1	/	/	/	/	/	/
CCOc1ccc(NC(=O)Nc2ccc3nsnc3c2)cc1	-11	11*	5	0.65	3	5	5	-1
